Composite z-score, z-score and composite Z-score data for 5 compounds are collected here from PubChem BioAssay.

Structures are written as SMILES. Active and inactive are the calls of the source.

In assay [1] the test system is Human papillomavirus type 1a protein E7 (residues 44-93). The assay is described as follows: HPV1a E7 fragment binders on microarrays, primary screen, biochemical, small-molecule microarray, residues 44-93, 635 nm fluorescence (AID 1108).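 Further: E7 fragment applied at 1 µg/mL in TBST for 1 h at 4 C; score combines spot fluorescence with its signal to noise ratio.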 The settings on record: small-molecule microarray binding, fluorescence 635 nm; higher = more signal.
The nature of assay [2]: modulators of HCV replicon luciferase signal, primary screen, HCV replication inhibitor project, Huh7 cells, luciferase reporter (AID 1109).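 Further: huh7 hepatoma cells harbouring a luciferase neomycin HCV replicon reporter; luciferase luminescence as measure of HCV replicon replication; test concentration not given here.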 The settings on record: 48 h, higher = more signal. (In general: A replicon is a self-replicating genome or part of one, used to study replication in cells.)
Assay [3] concerns the target Left-right determination factor 2 (Homo sapiens) (UniProt O00292). The assay is described as follows: LEFTY2 binders on small-molecule microarrays, primary screen, biochemical, small-molecule microarray, 635 nm fluorescence scan (AID 1110). The settings on record: LEFTY2 binding, higher = more signal.
The target of assay [4] is Calmodulin-1 (Homo sapiens) (UniProt P0DP23). The assay is described as follows: CALM1 binders on microarrays, EGTA buffer, profiling panel, biochemical, small-molecule microarray, Cy5-labelled CALM1 (AID 1111).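 Further: labelled calmodulin applied in Tris saline Tween buffer holding calcium plus EGTA and DTT.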 The settings on record: Cy5-CALM1 binding fluorescence, higher = more signal.
Assay [5] shares this target. The assay is described as follows: calcium-bound CALM1 binders on microarrays, profiling panel, artefact control for SMM control-protein annotation, biochemical, small-molecule microarray, Cy5-labelled CALM1, plus calcium (AID 1112).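 Further: score merges spot fluorescence with signal to noise from triplicate slides.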 The settings on record: Cy5-CALM1 binding fluorescence, higher = more signal.
Assay [6] can be described thus: small-molecule microarray binders of probe aWnt5a, primary screen, biochemical, biotinylated probe, 635/667 nm fluorescence (AID 1113).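 Further: score merges 667 nm fluorescence intensity with signal-to-noise per printed feature.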 The settings on record: higher = more signal.
Assay [7] can be described thus: small-molecule microarray binders of probe aShh, primary screen, biochemical, biotinylated probe, 635/667 nm fluorescence (AID 1114).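 Further: probe is biotin-labelled aShh protein from a stem cell growth factor screen; measures binding of labelled protein to compounds printed on the slide; score merges feature fluorescence at 667 nm with signal-to-noise.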 The settings on record: higher = more signal.
Assay [8] can be described thus: small-molecule microarray binders of probe aNog, primary screen, biochemical, biotinylated probe, 635/667 nm fluorescence (AID 1115).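 Further: probe is biotinylated aNog protein used at 0.15 µg/mL for 1 h at 4 C; z-score combines 667 nm fluorescence of each spot with its signal to noise.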 The settings on record: higher = more signal.
Assay [9] deals with Torsin-1A-interacting protein 1 (Homo sapiens) (UniProt Q5JTV8). As to the kind of experiment: LAP1 binders from COS7 cell lysate, primary screen, small-molecule microarray, 635/667 nm fluorescence (AID 1116). The settings on record: COS7-hLAP1 lysate binding, 635 nm fluorescence, higher = more signal.
Assay [10] concerns the target Alpha-bungarotoxin (Bungarus multicinctus) (UniProt P60615). As to the kind of experiment: alpha-bungarotoxin binders on microarray, profiling panel, artefact control for SMM control protein annotation, biochemical, small-molecule microarray, Alexa647 label, 635/667 nm fluorescence (AID 1117). The settings on record: alpha-BTX-A647 binding fluorescence, higher = more signal.

The target in the next assay is Albumin (Bos taurus) (UniProt P02769). The assay is described as follows: bovine serum albumin binders on microarray, profiling panel, artefact control for SMM control protein annotation, biochemical, small-molecule microarray, Alexa647 label, 635/667 nm fluorescence (AID 1118).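 Further: score merges 667 nm emission intensity and signal-to-noise per printed compound spot.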 The settings on record: BSA-A647 binding, fluorescence 635 nm, higher = more signal.
Assay [11] is described as follows: small-molecule microarray binders of probe aXIP, primary screen, biochemical, NeuroSMM set, 635/667 nm fluorescence (AID 1119).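 Further: probe is the protein aXip251-270 applied at 1 µg/mL to compound-printed slides; binding of probe to printed compounds measured as 667 nm fluorescence plus signal to noise.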 The settings on record: higher = more signal, called active from +8 up or from −8 down.
Assay [12] is described as follows: small-molecule binders of probe aNOTCH3, primary screen, biochemical, small-molecule microarray, 635/667 nm fluorescence (AID 1120).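 Further: probe is a biotin-tagged antibody raised against NOTCH3 rather than NOTCH3 protein; score merges spot fluorescence near 667 nm with spot signal to noise.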 The settings on record: higher = more signal.
Assay [13] in a line: small-molecule binders of probe aNOTCH2, primary screen, biochemical, small-molecule microarray, 635/667 nm fluorescence (AID 1121).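 Further: score merges feature fluorescence read at 667 nm with its signal to noise.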 The settings on record: higher = more signal.
In assay [14] the target is Carbonic anhydrase 2 (Homo sapiens) (UniProt P00918). The assay is described as follows: CAII small-molecule binders, profiling panel, biochemical, small-molecule microarray, Alexa647-labelled CAII (AID 1122). The settings on record: CAII-A647 binding fluorescence, higher = more signal.
Assay [15] is described as follows: COS7 lysate on small-molecule microarray, probe aHis, 635 nm (AID 1123).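 Further: z-score combines 667nm fluorescence intensity with signal-to-noise per printed compound spot.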 The settings on record: COS7 cell lysate, fluorescence, higher = more signal.
The nature of assay [16]: compound binding in COS7 lysate, probe aLAP1, primary screen, cell lysate, small-molecule microarray (AID 1124).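 Further: lysate comes from COS7 cells expressing LAP1 and is applied at 0.3 µg/mL; score merges spot fluorescence near 667 nm with signal-to-noise over triplicate slides.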 The settings on record: probe aLAP1, fluorescence, higher = more signal.
A further assay concerns Sam68 (KHDRBS1). As to the kind of experiment: Sam68 small-molecule binders, primary screen, biochemical, small-molecule microarray, 635 nm fluorescence (AID 1125).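 Further: score merges 667 nm channel intensity with signal to noise over triplicate slides.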 The settings on record: small-molecule microarray binding, higher = more signal.
In assay [17] the test system is Chordin-like protein 2 (CHRDL2). As to the kind of experiment: CHRDL2 small-molecule binders, primary screen, biochemical, small-molecule microarray, 635 nm fluorescence (AID 1126).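 Further: printed compound slides probed with Chrdl2 protein at 4 µg/mL for 1 h at 4 C; score merges 667 nm emission intensity with signal to noise over three replicate slides.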 The settings on record: small-molecule microarray binding, fluorescence 635 nm; higher = more signal.
The target in assay [18] is Concanavalin-A (Canavalia ensiformis) (UniProt P02866). The assay is described as follows: ConA small-molecule binders, primary screen, artefact control for SMM control protein annotation, biochemical, small-molecule microarray, Alexa647 label, 635 nm (AID 1127).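 Further: z combines 667 nm emission intensity with signal-to-noise across three replicate slides.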 The settings on record: ConA-A647 binding fluorescence, higher = more signal.
Chain of Concanavalin-A (Canavalia ensiformis) (P02866 whole entry, looked up): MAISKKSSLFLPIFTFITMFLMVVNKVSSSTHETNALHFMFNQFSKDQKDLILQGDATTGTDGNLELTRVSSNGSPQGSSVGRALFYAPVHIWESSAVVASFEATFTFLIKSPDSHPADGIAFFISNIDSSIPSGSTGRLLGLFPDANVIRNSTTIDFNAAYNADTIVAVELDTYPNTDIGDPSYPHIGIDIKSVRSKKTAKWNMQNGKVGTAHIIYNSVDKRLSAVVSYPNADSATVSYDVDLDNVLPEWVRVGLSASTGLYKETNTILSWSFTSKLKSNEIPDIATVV

Chain of Torsin-1A-interacting protein 1 (Homo sapiens) (Q5JTV8 whole entry, looked up): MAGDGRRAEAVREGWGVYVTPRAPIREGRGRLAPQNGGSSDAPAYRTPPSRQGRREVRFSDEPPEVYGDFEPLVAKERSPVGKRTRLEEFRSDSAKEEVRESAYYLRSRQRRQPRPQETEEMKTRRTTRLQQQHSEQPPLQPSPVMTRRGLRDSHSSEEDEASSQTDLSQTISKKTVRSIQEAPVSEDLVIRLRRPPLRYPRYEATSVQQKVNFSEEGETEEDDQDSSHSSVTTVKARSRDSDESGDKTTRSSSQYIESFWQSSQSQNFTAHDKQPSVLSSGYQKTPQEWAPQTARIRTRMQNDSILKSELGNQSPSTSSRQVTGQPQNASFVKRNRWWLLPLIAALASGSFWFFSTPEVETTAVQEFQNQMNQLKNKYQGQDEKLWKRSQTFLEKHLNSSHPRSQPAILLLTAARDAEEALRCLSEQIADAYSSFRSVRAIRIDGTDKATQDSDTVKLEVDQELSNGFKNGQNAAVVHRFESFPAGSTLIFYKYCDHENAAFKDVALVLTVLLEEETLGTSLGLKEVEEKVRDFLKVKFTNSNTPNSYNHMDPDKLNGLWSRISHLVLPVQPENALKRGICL
Chain of Alpha-bungarotoxin (Bungarus multicinctus) (P60615 whole entry, looked up): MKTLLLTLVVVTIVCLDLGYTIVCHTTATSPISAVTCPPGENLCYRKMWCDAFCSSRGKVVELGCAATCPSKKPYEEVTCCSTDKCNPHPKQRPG
Chain of Left-right determination factor 2 (Homo sapiens) (O00292 whole entry, looked up): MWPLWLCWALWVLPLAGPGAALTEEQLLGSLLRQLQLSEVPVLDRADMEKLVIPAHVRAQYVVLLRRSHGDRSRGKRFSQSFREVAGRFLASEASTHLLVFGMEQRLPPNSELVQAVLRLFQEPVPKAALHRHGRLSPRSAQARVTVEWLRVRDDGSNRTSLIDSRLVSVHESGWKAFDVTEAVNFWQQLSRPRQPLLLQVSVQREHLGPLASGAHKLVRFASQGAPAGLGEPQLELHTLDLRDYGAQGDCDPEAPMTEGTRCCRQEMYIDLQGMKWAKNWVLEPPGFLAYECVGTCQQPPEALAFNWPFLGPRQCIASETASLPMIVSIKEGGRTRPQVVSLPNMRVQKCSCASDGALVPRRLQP
Chain of Albumin (Bos taurus) (P02769 whole entry, looked up): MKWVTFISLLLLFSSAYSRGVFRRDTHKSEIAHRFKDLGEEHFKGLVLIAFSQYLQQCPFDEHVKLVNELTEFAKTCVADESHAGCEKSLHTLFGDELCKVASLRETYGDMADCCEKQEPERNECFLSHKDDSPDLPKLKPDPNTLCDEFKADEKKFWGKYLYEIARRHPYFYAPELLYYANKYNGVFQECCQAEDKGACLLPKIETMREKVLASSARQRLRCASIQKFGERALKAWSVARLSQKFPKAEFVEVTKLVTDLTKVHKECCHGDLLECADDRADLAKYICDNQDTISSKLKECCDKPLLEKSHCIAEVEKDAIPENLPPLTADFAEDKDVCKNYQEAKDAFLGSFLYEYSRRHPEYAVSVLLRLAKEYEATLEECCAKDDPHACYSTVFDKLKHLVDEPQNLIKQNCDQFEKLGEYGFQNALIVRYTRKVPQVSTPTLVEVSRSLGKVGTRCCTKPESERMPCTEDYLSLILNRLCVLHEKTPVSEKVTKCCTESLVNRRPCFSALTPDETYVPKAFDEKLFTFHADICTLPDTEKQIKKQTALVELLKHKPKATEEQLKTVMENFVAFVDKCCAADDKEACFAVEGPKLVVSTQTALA

On to `COCCOC(=O)N1C(=O)[C@@]2(c3cc(C#CCNC(N)=O)ccc31)[C@H](c1ccc(O)cc1)N1[C@H](c3ccccc3)[C@H](c3ccccc3)OC(=O)[C@H]1[C@@H]2C(N)=O`, for which the composite z-score is -0.8 in assay [1]; -2.24 in assay [3]; -0.747 in [4]; 0.502 in assay [5]; -0.377 in assay [6]; -0.378 in assay [7]. The composite z-score in assay [8] was -0.0585; in [9] it was -0.448; in [10], -2.27; in the assay with Albumin (Bos taurus), -0.864; in assay [12] it was -0.443; in [13] it was -0.198. In addition, the composite z-score was -0.394 in assay [14]; -0.157 in assay [15]; -0.38 in assay [16]; -0.344 with Sam68 (KHDRBS1); -1.52 in [17]; -1.03 in assay [18]. For the same compound, the z-score in assay [2] is -0.101. Besides, in [11], the composite Z-score is -1.03 (inactive).

For `[N-]=[N+]=NCc1ccccc1[C@H]1OC(c2ccc(OCCCO)cc2)=N[C@@]1(Cc1ccccc1)C(=O)NCCN1CCOCC1`, the composite z-score in [1] is -0.442; in assay [3], 0.293; in assay [4] it was 0.572; in [5] it was -0.138; in assay [6] it was 0.0711; in [7], 0.0088. Moreover, the composite z-score in assay [8] is 1.97; in assay [9], 1.28; in assay [10], 1.78; with Albumin (Bos taurus), 0.985; in [12] it was 0.576; in assay [13] it was -0.0531. Further, the composite z-score is 0.696 in assay [14]; 2.61 in [15]; 0.961 in assay [16]; 1.3 in the assay on Sam68 (KHDRBS1); 0.104 in assay [17]; 1.12 in assay [18]. The compound also registered a z-score in assay [2] of -1.62. Further, in assay [11], the composite Z-score was 0.0851 (inactive).

As to `C=C(COC)C(=O)CC[C@H](OC(C)=O)c1ccc(OCCO)cc1`, the composite z-score in assay [1] is 0.159; in assay [3] it was 0.557; in assay [4] it was -0.2; in assay [5], -1.08; in assay [6], -0.0445; in assay [7], -0.0011. For the same compound, the composite z-score was -0.0562 in [8]; 3.4 in assay [9]; 0.915 in assay [10]; -0.0592 with Albumin (Bos taurus); -0.0362 in [12]; -0.0971 in assay [13]. The composite z-score in [14] came to 0.549; in assay [15] it was 0.523; in assay [16], 2.46; with Sam68 (KHDRBS1), 0.666; in assay [17], 0.569; in [18], 0.488. In [2], the z-score was -1.17. Further, the composite Z-score in assay [11] was -0.308 (inactive).

With `CO[C@H]1O[C@H](CO)[C@@H](OC(=O)Nc2ccc(C#N)cc2)[C@@H]2OC(=O)[C@H](Cc3cccc(Br)c3)C/C=C/C[C@@H](Cc3cccc(Br)c3)C(=O)O[C@@H]12`, the composite z-score is 1.02 in [1]; 0.721 in [3]; 0.211 in assay [4]; -0.121 in assay [5]; -0.104 in assay [6]; 0.326 in [7]. The composite z-score is 0.886 in assay [8]; 0.318 in [9]; 0.764 in [10]; 0.348 with Albumin (Bos taurus); 0.0935 in [12]; -0.0711 in assay [13]. In addition, the composite z-score was 0.26 in assay [14]; 0.913 in [15]; 0.23 in assay [16]; 0.697 with Sam68 (KHDRBS1); 0.116 in assay [17]; 0.384 in assay [18]. In assay [2], the z-score was -3.4. In addition, in [11], the composite Z-score is 0.656 (inactive).

On to `O=C1O[C@H](c2ccccc2)[C@H](c2ccccc2)N2[C@H]1[C@@H](C(=O)N1CCCCCCC1)[C@]1(C(=O)Nc3ccc(C#CC4(O)CCCCCC4)cc31)[C@H]2c1ccc(O)cc1`, for which the composite z-score in assay [1] turned out to be 1.4; in assay [3] it was 1.33; in assay [4], 2.42; in [5], 1.19; in assay [6], 1.2; in [7], 2.97. In addition, the composite z-score in [8] was 3.1; in assay [9], 4.57; in assay [10] it was 2.28; with Albumin (Bos taurus), -0.0339; in [12], 1.77; in assay [13] it was 0.956. Also, the composite z-score was 0.705 in [14]; 3.64 in assay [15]; 1.42 in [16]; 1.29 in the assay on Sam68 (KHDRBS1); 1.39 in assay [17]; 1.07 in assay [18]. This compound also gave a z-score in [2] of -1.36. In addition, the composite Z-score in assay [11] is 5.24 (inactive).
